# Measured values taken from the supplement of paper PMC8726507.
# Test system: Plasmodium falciparum NF54-HGL (transmission to Anopheles stephensi)
# Assay: percentage of barcode signal found in uninfected mosquitoes (transmission-blocking activity); higher = stronger blocking of transmission to mosquito, active = 80 or more
# Details: 10 µM; gametocyte preincubation time 24 h; readout time post-feed 8 days
# Procedure: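 The mixture was fed to Anopheles stephensi in 96-well plates as blood meals tagged with DNA-barcoded Asaia bacteria. Eight days later, mosquitoes were classed infected or uninfected by luminescence (mean + 5 SD of unfed controls). Barcodes were quantified by Luminex MagPlex-TAG in the pooled uninfected and infected Asaia cultures, background-corrected, and the score is % of barcode signal in uninfected mosquitoes = 100*Iu/(Iu+Ii).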
row,SMILES,percentage of barcode signal found in uninfected mosquitoes
1,CC1=Nc2ccc(Cl)cc2C(O)(c2ccc(C)cc2)N1CCN1CCCCC1 (stereo not given),83.9% (active)
2,COc1ccc(C2(C(=O)Nc3ccc(Br)cc3)CCCC2)cc1,15.2% (inactive)
3,CCOC(=O)NC(=O)c1ccsc1NC(=O)c1nc2ccccc2s1,-0.298% (inactive)
4,Nc1ncnc2c1ncn2[C@@H]1O[C@H](COS(=O)(=O)NC(=O)c2ccccc2O)[C@@H](O)[C@H]1O,-0.124% (inactive)
5,CCC(Sc1nc2ccccc2o1)C(=O)Nc1nccs1 (stereo not given),-4.79% (inactive)
6,N#Cc1ccc(-c2ccc(OCC(N)=O)cc2)cc1,-1.66% (inactive)
7,CCCS(=O)(=O)N1CCC(CO)(Cc2ccccc2C(F)(F)F)CC1,39.3% (inactive)
8,Cc1ccc(NC(=O)c2nc[nH]c2C(=O)Nc2nc3ccccc3[nH]2)c(C)c1,73.8% (inactive)
9,CCOc1ccc2cc(-c3nn(CC4CCN(C)CC4)c4ncnc(N)c34)ccc2c1,-7.02% (inactive)
10,CC(=O)NC[C@H]1CN(c2ccc(N3CCSCC3)c(F)c2)C(=O)O1,24.7% (inactive)
11,Nc1nc(N)c2c3c(sc2n1)CN(Cc1ccccc1)CC3,11.7% (inactive)
12,c1csc(-c2cnc3sc(NCC4CCOCC4)nn23)c1,38.7% (inactive)
13,CS(=O)(=O)Cc1nc2ccccc2oc1=O,80.3% (active)
14,CNC(=O)C1Cc2ccccc2N1C(=O)Cc1ccc(F)cc1 (stereo not given),27.5% (inactive)
15,CCN(CC)S(=O)(=O)c1ccc(Cl)c(C(=O)Nc2ccc3nc(C)sc3c2)c1,86.1% (active)
16,COc1ccc(OC)c(NCc2ccc3nc(N)nc(N)c3c2Cl)c1,94.7% (active)
17,COC(=O)Nc1nc2cc(C(=O)c3ccccc3)ccc2[nH]1,42.3% (inactive)
18,O=C(Nc1nc(-c2ccccn2)cs1)C1CC1c1ccccc1F (stereo not given),53.8% (inactive)
19,O=C(Nc1cccnc1)c1c(O)c2cccc3c2n(c1=O)CC3,20.2% (inactive)
20,CC(Oc1ccccc1)C(=O)Nc1nc(-c2ccccn2)cs1 (stereo not given),84.2% (active)
21,c1ccc(Oc2ccc(-c3cc(C4CCOCC4)[nH]n3)cc2)cc1,10.6% (inactive)
22,CC(C(=O)Nc1ccc2oc(-c3ccncc3)nc2c1)c1ccccc1 (stereo not given),-6.05% (inactive)
23,COC(=O)c1c(NC(=O)c2c(F)c(F)c(F)c(F)c2F)sc2c1CCCCC2,13.7% (inactive)
24,CS(=O)(=O)c1ccc(C(=O)N(CC2CCCO2)c2nc3ccccc3s2)cc1[N+](=O)[O-] (stereo not given),63.1% (inactive)

# Same assay, conditions: 20 µM; gametocyte preincubation time 24 h; readout time post-feed 8 days
row,SMILES,percentage of barcode signal found in uninfected mosquitoes
1,CC(C)(C)c1cc(C(=O)N2CCN(c3nccnc3C#N)CC2)n(Cc2ccccc2)n1,33.5% (inactive)
2,CCc1ccc(C(NCc2nc(N)nc(N(C)C)n2)C(C)C)cc1 (stereo not given),54.2% (inactive)
3,O=C(Nc1ccc(C(F)(F)F)c(C(F)(F)F)c1)c1cc(Cl)ccc1O,69.4% (inactive)
4,CCCCN(CCCC)c1c(C#N)cc(S(=O)(=O)Nc2ccccc2)cc1C#N,10.5% (inactive)
5,Cc1cc(Cl)ccc1NC(=O)CCc1ccc(S(=O)(=O)NCC(C)C)cc1,0.0223% (inactive)
6,OC[C@H]1O[C@@H](n2c3ccc(Cl)cc3c3c(-c4cc5ccccc5o4)ncnc32)C(O)[C@H]1O (stereo not given in full),8.88% (inactive)
7,Nc1cccnc1Nc1ccc(Cl)cc1,54.5% (inactive)
8,C[C@@H]1[C@H](O)[C@@H](C)/C=C/C=C/C=C/C=C/C=C/C=C/C=C/[C@H](O[C@@H]2O[C@H](C)[C@@H](O)[C@H](N)[C@@H]2O)C[C@@H]2O[C@](O)(C[C@@H](O)C[C@@H](O)[C@H](O)CC[C@@H](O)C[C@@H](O)CC(=O)O[C@H]1C)C[C@H](O)[C@H]2C(=O)O,-1.39% (inactive)
9,Cc1ccc(S(=O)(=O)n2cc(-c3ccnc(N)c3)c3cc(Br)cnc32)cc1,1.79% (inactive)
10,CS(=O)(=O)N1CCC(Cn2nc(Cc3cccc4ccccc34)c3c(N)ncnc32)CC1,28.2% (inactive)
11,CC1CCCN(C(=O)C(C)Nc2cc(Cl)ccc2N2CCOCC2)C1 (stereo not given),15.9% (inactive)
12,COc1ccc(CCN2CCC(NCc3cccc(N(C)C)c3)CC2)cc1,94.9% (active)
13,Cc1cccc(-c2nc(Nc3ccncn3)c3sccc3n2)n1,91.4% (active)
14,CCOc1ccccc1NC(C)C(=O)Nc1cc(C(F)(F)F)ccc1N1CCOCC1 (stereo not given),40.9% (inactive)
15,O=C(Nc1cccc(Cl)c1)c1cnc(N2CCN(c3ccncc3)CC2)c(Cl)c1,56% (inactive)
16,COc1cc(NC(=O)Cc2nn(C)c(=O)c3ccccc23)ccc1Cl,9.49% (inactive)
